# Laboratory results from PubChem BioAssay (NCATS).
# Where “and” joins values, the source holds several entries; their conditions need not be identical. Identical values can stand only once. Inconclusive results are not listed. A call without a number means that no potency is given here. Calls of active or inactive are those of the source. The call rests on the fitted dose curve; in most records, active means well fitted curve in the direction sought with a large enough effect; inconclusive means small, poorly fitted or top-dose-only effect, or another doubt; inactive means no such curve, though single readings can be large; an effect the other way counts as inactive or inconclusive.
# Assays:
# [1] = Primary qHTS for inhibitors of nuclear receptor binding SET domain protein 2 (NSD2) in an isogenic RCH-ACV NSD2 p.E1099K mutant (9B) (AID 1645876); settings: RCH-ACV NSD2 E1099K (9B) viability, CellTiter-Glo, 72 h; series mostly up to 44.9 µM; further: nearly all actives have a fitted effect of over 70% in size; further: potency means the concentration at half of the fitted maximal effect
# [2] = Primary qHTS for inhibitors of nuclear receptor binding SET domain protein 2 (NSD2) in an RCH-ACV wild type WT cells (2C) (AID 1645877); settings: RCH-ACV (leukaemia line) NSD2 WT (2C) viability, CellTiter-Glo, 72 h; series mostly up to 44.9 µM; further: nearly all actives have a fitted effect of over 70% in size; further: potency means the concentration at half of the fitted maximal effect
# [3] = biological target: Catechol O-methyltransferase (Homo sapiens) (UniProt P21964); assay: Confirmatory Screen for Target Class Profiling of Small Molecule Inhibitors of Methyltransferases (AID 1745852); settings: MTase-Glo luminescence, SAH detection, recombinant enzyme; measured here: COMT max response; stronger effect = lower value
# Catechol O-methyltransferase (Homo sapiens), sequence (P21964 whole entry, looked up): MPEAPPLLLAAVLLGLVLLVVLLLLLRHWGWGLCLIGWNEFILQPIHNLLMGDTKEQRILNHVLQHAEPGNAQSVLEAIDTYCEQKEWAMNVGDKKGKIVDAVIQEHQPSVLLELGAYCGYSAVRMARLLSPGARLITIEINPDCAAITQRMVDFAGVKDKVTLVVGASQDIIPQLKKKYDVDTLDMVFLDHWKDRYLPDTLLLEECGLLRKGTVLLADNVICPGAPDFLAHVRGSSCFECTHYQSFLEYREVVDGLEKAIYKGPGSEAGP
structure (smiles),measurement,setting,value
COc1ccc(/C=C/C(=O)O[C@@H]2[C@@H](O)[C@@H](O)[C@H](O[C@@H]3C=C(CO)[C@H]4[C@H](O[C@@H]5O[C@H](CO)[C@@H](O)[C@H](O)[C@H]5O)OC=C[C@H]43)O[C@H]2C)cc1O,Potency,[1],inactive
same,Potency,[2],inactive
COc1cc(/C=C/C(=O)O[C@H]2[C@H](O)[C@@H](CO)O[C@@]2(CO)O[C@H]2O[C@H](CO)[C@@H](O)[C@H](O)[C@H]2O)ccc1O,Potency,[1],inactive
same,Potency,[2],inactive
CO/N=C(/C(=O)N[C@@H]1C(=O)N2C(C(=O)O)=C(Cn3ccc(=N)n3CCO)CS[C@H]12)c1csc(N)n1,Potency,[1],inactive
same,Potency,[2],inactive
CC(C)=CCC[C@](C)(O[C@@H]1O[C@H](CO)[C@@H](O)[C@H](O)[C@H]1O)[C@H]1CC[C@]2(C)[C@@H]1[C@H](O)CC1[C@@]3(C)CC[C@H](O)C(C)(C)C3[C@@H](O[C@@H]3O[C@H](CO)[C@@H](O)[C@H](O)[C@H]3O[C@@H]3OC[C@@H](O)[C@H](O)[C@H]3O)C[C@]12C (stereo partly specified),"activity change, negative = viability loss",[1],-22.1% [at 9.23 µM] (inactive)
same,"activity change, negative = cell killing",[2],-29.2% [at 9.23 µM] (inactive)
O=C(/C=C\c1ccc(O)cc1)N[C@@H](Cc1ccc(O)cc1)C(=O)O,Potency,[1],inactive
same,Potency,[2],inactive
C[C@@H]1CCC2C(C)(C)[C@H](O)CC[C@]2(C)[C@@]12Cc1c(O)cc3c(c1O2)CN([C@@H](CCC(=O)O)C(=O)O)C3=O (stereo partly specified),Potency,[1],inactive
same,Potency,[2],inactive
COc1cc(O)c2c(c1)C1=CC(O)C(O)CC1(C)OC2=O (stereo unspecified),Potency,[1],inactive
same,Potency,[2],inactive
CC(C)CC1NC(=O)C(C)NC(=O)C(CC(C)C)OC(=O)CCCNC1=O (stereo unspecified),Potency,[1],inactive
same,Potency,[2],inactive
OCC(CO[C@@H]1O[C@H](CO)[C@@H](O)[C@H](O)[C@H]1O)c1ccc2c(c1)OCO2 (stereo partly specified),Potency,[1],inactive
same,Potency,[2],inactive
C=C(CO[C@@H]1O[C@H](CO[C@@H]2OC[C@](O)(CO)[C@H]2O)[C@@H](O)[C@H](O)[C@H]1O)C1Cc2cc(C(C)=O)ccc2O1 (stereo partly specified),Potency,[1],inactive
same,Potency,[2],inactive
CC1OC(OC2C(C)OC(OC3C(OC(=O)C45CCC(C)(C)CC4C4=CCC6C7(C)CCC(OC8OC(C(=O)O)C(O)C(O)C8OC8OC(CO)C(O)C(OC9OC(C)C(O)C(O)C9O)C8O)C(C)(CO)C7CCC6(C)C4(C)CC5)OC(CO)C(O)C3O)C(O)C2O)C(O)C(O)C1O (stereo unspecified),"activity change, negative = viability loss",[1],2.43% [at 9.23 µM] (inactive)
same,"activity change, negative = cell killing",[2],3.53% [at 9.23 µM] (inactive)
C=C1CCC2C(C)(C(=O)O)CCCC2(C)C1CCC(C)CC(=O)O (stereo unspecified),Potency,[1],inactive
same,Potency,[2],inactive
CCC(O)(C(=O)OCc1ccccc1NC(=O)CCC(=O)O)C(C)O (stereo unspecified),Potency,[1],inactive
same,Potency,[2],inactive
COc1cc(O)cc(C)c1C(=O)OC1C(CO)OC(OC2C(O)C(O)C(O)C(O)C2O)C(O)C1O (stereo unspecified),Potency,[1],inactive
same,Potency,[2],inactive
CC1=C(CO)C(=O)O[C@@H]([C@@H](C)[C@H]2CC[C@H]3[C@@H]4C[C@H]5O[C@]56[C@@H](O)C=CC(=O)[C@]6(C)[C@H]4CC[C@]23C)C1,Potency,[1],448 nM (active) and 263 nM (active)
same,Potency,[2],709 nM (active) and 263 nM (active)
C/C1=C\CC[C@H](C)CCO[C@@H]2O[C@H](CO[C@@H]3OC[C@](O)(COC1=O)[C@H]3O)[C@@H](O)[C@H](O)[C@H]2O,Potency,[1],inactive
same,Potency,[2],inactive
COC(=O)c1c(C)cc(OC(=O)c2c(C)cc(OC)cc2OC)cc1O[C@@H]1O[C@H](CO)[C@@H](O)[C@H](O)[C@H]1O,Potency,[1],inactive
same,Potency,[2],inactive
CC(=O)C1=C(C)N(c2cccc(C(F)(F)F)c2)C(=O)N[C@H]1c1ccc(C#N)nc1,"activity change, negative = viability loss",[1],-10.2% [at 9.23 µM] (inactive)
same,"activity change, negative = cell killing",[2],-17.1% [at 9.23 µM] (inactive)
CC1=C(C(=O)O)/C(=C\CO[C@@H]2O[C@H](CO)[C@@H](O)[C@H](O)[C@H]2O)C(OC(=O)/C=C/c2ccc(O)cc2)C1 (stereo partly specified),Potency,[1],inactive
same,Potency,[2],inactive
CC1CCC2(OC1)OC1CC3C4CCC5C[C@@H](O[C@@H]6O[C@H](CO[C@@H]7OC[C@@H](O)[C@H](O)[C@H]7O)[C@H](O)[C@H](O)[C@H]6O)CC[C@]5(C)C4CC[C@]3(C)C1C2C (stereo partly specified),Potency,[1],inactive
same,Potency,[2],inactive
COc1cc(C2Oc3c(OC)cc(CCCO)cc3C2CO)ccc1O[C@H]1O[C@H](C)[C@@H](O)[C@H](O)[C@@H]1O (stereo partly specified),Potency,[1],inactive
same,Potency,[2],inactive
CN(C)C/C=C/C(=O)Nc1cccc(C(=O)Nc2cccc(Nc3ncc(Cl)c(-c4c[nH]c5ccccc45)n3)c2)c1,Potency,[1],64.9 nM (active) and 148 nM (active)
same,Potency,[2],72.8 nM (active) and 132 nM (active)
same,activity,[3],-3.58%
CCC(=O)O[C@H]1C(C)(C)[C@H]([C@@H](O)C(=O)OC)[C@]2(C)C(=O)[C@@]1(O)[C@H]1O[C@]13C1CC(=O)O[C@@H](c4ccoc4)[C@]1(C)CCC32 (stereo partly specified),Potency,[1],inactive
same,Potency,[2],inactive
CC(O)(CC(=O)O)CC(=O)OCc1ccc(O[C@@H]2O[C@H](CO)[C@@H](O)[C@H](O)[C@H]2O)cc1 (stereo partly specified),Potency,[1],inactive
same,Potency,[2],inactive
same,activity,[3],-58.1%
COC(=O)C1=CO[C@@H](O[C@@H]2O[C@H](CO[C@@H]3O[C@H](COC(=O)/C=C/c4cc(OC)c(O)c(OC)c4)[C@@H](O)[C@H](O)[C@H]3O)[C@@H](O)[C@H](O)[C@H]2O)[C@@H]2C(CO)=CC[C@H]12,Potency,[1],inactive
same,Potency,[2],inactive
same,activity,[3],-63.8%
C[C@H](CCC(=O)O)[C@H]1CC[C@H]2[C@@H]3C[C@H](O)[C@@H]4C[C@H](O)CC[C@]4(C)[C@H]3CC[C@]12C,Potency,[1],inactive
same,Potency,[2],inactive
CC1(C)CC[C@]2(C(=O)O[C@@H]3O[C@H](CO)[C@@H](O)[C@H](O)[C@H]3O)CC[C@]3(C)C(=CCC4[C@@]5(C)C[C@@H](O)[C@H](O)[C@@](C)(CO)C5CC[C@]43C)C2[C@@H]1O (stereo partly specified),Potency,[1],inactive
same,Potency,[2],inactive
same,activity,[3],-79.9%
CC1=CC(=O)CC(C)(C)C1CCC(C)O[C@@H]1O[C@H](CO[C@@H]2OC[C@@H](O)[C@H](O)[C@H]2O)[C@@H](O)[C@H](O)[C@H]1O (stereo partly specified),Potency,[1],inactive
same,Potency,[2],inactive
same,activity,[3],-54.5%
CC(C)=CCC(O)/C(C)=C/CO[C@@H]1O[C@H](CO)[C@@H](O)[C@H](O)[C@H]1O (stereo partly specified),Potency,[1],inactive
same,Potency,[2],inactive
same,activity,[3],-52%
CCCCc1nc2cc(/C=C/C(=O)NO)ccc2n1CCN(CC)CC,Potency,[1],258 nM (active) and 590 nM (active)
same,Potency,[2],230 nM (active) and 525 nM (active)
same,activity,[3],-23.3%
C=C[C@H]1[C@H](O[C@@H]2O[C@H](CO)[C@@H](O)[C@H](O)[C@H]2O)OC=C(C(=O)OC)[C@H]1C/C=C(/C=O)[C@@H]1C(C(=O)OC)=CO[C@@H](O[C@@H]2O[C@H](CO)[C@@H](O)[C@H](O)[C@H]2O)[C@@H]1C=C,Potency,[1],inactive
same,Potency,[2],inactive
same,activity,[3],-65.2%
Oc1ccc(CNc2ccccc2F)c2cccnc12,Potency,[1],12.9 µM (active)
same,Potency,[2],4.09 µM (active)
same,activity,[3],-81.9%
CC/C=C\CCO[C@@H]1O[C@H](CO)[C@@H](O)[C@H](O)[C@H]1O,Potency,[1],inactive
same,Potency,[2],inactive
same,activity,[3],-74.1%
O=C(/C=C/c1ccccc1)OC[C@]12O[C@H]1[C@@H](O)[C@@H]1C=CO[C@@H](O[C@@H]3O[C@H](CO)[C@@H](O)[C@H](O)[C@H]3O)[C@@H]12,Potency,[1],inactive
same,Potency,[2],inactive
same,activity,[3],-55.2%
C=C1C(=O)OC2/C=C(\CO)CC/C=C(\C=O)CC(OC(=O)CC(C)C)C12 (stereo unspecified),Potency,[1],4.01 µM (active)
same,Potency,[2],2.26 µM (active)
same,activity,[3],-71%
C=C(C)C(=O)OC1CC2(C)OC(=CC2=O)C(=C)CC2OC(=O)C(COC)C12 (stereo unspecified),Potency,[1],4.01 µM (active)
same,Potency,[2],1.79 µM (active)
same,activity,[3],-94%
Cc1ccccc1CN1C2=NCCN2C(=O)C2=C1CCN(Cc1ccccc1)C2,Potency,[1],inactive
same,Potency,[2],inactive
C=C[C@H]1[C@H](O[C@@H]2O[C@H](CO)[C@@H](O)[C@H](O)[C@H]2O)OC=C(C(=O)OC)[C@H]1CCOC(=O)c1cc(O)c(O)c(O)c1,Potency,[1],inactive
same,Potency,[2],inactive
same,activity,[3],-67.5%
C=C1CC23CC1CCC2C12OC(=O)C(C)(CCC1O)C2C3C(=O)O (stereo unspecified),Potency,[1],inactive
same,Potency,[2],inactive
COc1ccc(CCO[C@@H]2O[C@H](CO[C@@H]3OC[C@H](O)[C@H](O)[C@H]3O)[C@@H](O)[C@H](O)[C@H]2O)cc1,Potency,[1],inactive
same,Potency,[2],inactive
same,activity,[3],-55.1%
CC(=O)O[C@H]1CC[C@@]2(C)C(CC[C@@H](C)[C@]23Cc2c(O)cc4c(c2O3)CN([C@@H](CCC(=O)O)C(=O)O)C4=O)C1(C)C (stereo partly specified),Potency,[1],inactive
same,Potency,[2],inactive
CC(=O)OC/C=C(\C)C(CC1C(C)=C(OC(C)=O)C(=O)C2C(C)(C)C(O)CCC12C)OC(C)=O (stereo unspecified),Potency,[1],inactive
same,Potency,[2],inactive
same,activity,[3],-67.8%
CC(C)CC(=O)OC1OC=C(CO[C@@H]2O[C@H](CO)[C@@H](O)[C@H](O)[C@H]2O)C2CC(O)C(O)(CO)C12 (stereo partly specified),Potency,[1],inactive
same,Potency,[2],inactive
COC(=O)C1=C2Nc3ccccc3C23CCN2CCCC(C(C)O)(C1)C23 (stereo unspecified),Potency,[1],inactive
same,Potency,[2],inactive
same,activity,[3],-1.85%
C=C(C)C1Cc2cc(C(=O)OC3OC(CO)C(O)C(O)C3O)ccc2O1 (stereo unspecified),Potency,[1],inactive
same,Potency,[2],inactive
same,activity,[3],-58%
CCc1c(-c2ccccc2)c(-c2ccccc2)nn1-c1ccccc1-c1cccc(OCC(=O)O)c1,Potency,[1],inactive
same,Potency,[2],inactive
same,activity,[3],-1.93%
C=C1C(=O)OC2C1CCC(=C)C1CC(OC(C)=O)C(=C)C12 (stereo unspecified),Potency,[1],10.3 µM (active)
same,Potency,[2],3.25 µM (active)
same,activity,[3],-65.1%
CC1=CC(=O)C2(OC3OC(C)C(O)C(OC(=O)/C=C/c4ccccc4)C3O)C=COC(OC3OC(CO)C(O)C(O)C3O)C12 (stereo unspecified),Potency,[1],inactive
same,Potency,[2],inactive
same,activity,[3],-48.2%
CC1CCC2(CO)C(C(=O)O)=CCCC2C1(C)CCc1ccoc1 (stereo unspecified),Potency,[1],inactive
same,Potency,[2],inactive
same,activity,[3],-92.5%
c1cn2cc(-c3ccc4cn[nH]c4c3)nc(Nc3ccc(N4CCOCC4)cc3)c2n1,Potency,[1],0.325 µM (active)
same,Potency,[2],0.409 µM (active)
same,activity,[3],-53.7%
COC(=O)C1=CO[C@@H](O[C@@H]2O[C@H](CO)[C@@H](O)[C@H](O)[C@H]2O)[C@H]2[C@@H]1CC(OC)O[C@@H]2C (stereo partly specified),Potency,[1],inactive
same,Potency,[2],inactive
same,activity,[3],-63.3%
